Each structure is given as a SMILES string. Results filed as inconclusive are left out. Activity calls are given as the source filed them. Unless noted, calls follow the shape of the dose curve; as a rule, active = well fitted curve in the direction sought with a large enough effect; inconclusive = small, poorly fitted or top-dose-only effect, or another doubt; inactive = no such curve, though single readings can be large; an effect the other way counts as inactive or inconclusive.

The target of assay [1] is Chromobox protein homolog 1 (Homo sapiens) (UniProt P83916). Put plainly: qHTS Validation Assay for Inhibitors of HP1-beta Chromodomain Interactions with Methylated Histone Tails (AID 488953). Also: nearly all actives have a fitted effect of over 50% in size. Also: potency is read from the fitted curve at half-maximal effect. Put shortly: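 50 nM HP1-beta + 50 nM biotin-H3(1-18)K9me3, PBS pH 7.4, 0.01% Tween-20, 30 min RT; compound added, 30 min RT; AlphaScreen beads 10 ug/mL final, 30 min dark; luminescence read.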

Assay [2] concerns the target Methanococcus maripaludis chaperonin (MmCpn) (UniProt Q6LX38). Put plainly: High-Throughput Screening for Modulators of Cytosolic Chaperonin Activity: MmCpn Primary Screen (AID 488978).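 Also: 50 nM MmCpn enzyme hydrolysing 30 µM ATP at 37 °C; 0% is about no effect.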 An outline of the steps:
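Measures ATPase turnover of the M. maripaludis chaperonin (50 nM final) against 30 uM ATP over 10 min at 37C, with compound added 5 min beforehand at room temperature. ADP is quantified by HTRF immunodetection.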

For assay [3], the target named is Thyrotropin receptor (Homo sapiens) (UniProt P16473). Put plainly: qHTS Assay for Antagonists of the Thyroid Stimulating Hormone Receptor (AID 488980). Also: series mostly up to about 58 µM; 0% is about no effect. An outline of the steps:
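Cells expressing human TSHR (HEK293) are dispensed in HBSS/HEPES containing 70 uM RO 20-1724, compound is added, then TSH at EC80 (4 nM final). Antibody in lysis buffer follows, 30 minutes at room temperature before HTRF detection.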
(In general: In qHTS, concentration-response curves come from the screen itself.)

Assay [4] concerns the target D(1A) dopamine receptor (Homo sapiens) (UniProt P21728). In words: HTS Assay for Allosteric Agonists of the Human D1 Dopamine Receptor: Primary Screen for Agonists (AID 488981). Also: 0% is about no effect. Put shortly:
(§1)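 Tetracycline-induced HEK293 Trex D1 cells with forced coupling to calcium, loaded with no-wash calcium dye; kinetic fluorescence read 180 s after compound addition for agonism, then a further 180 s after an EC20 dopamine challenge for potentiation.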

Assay [5] has the same target. In words: HTS Assay for Allosteric Agonists of the Human D1 Dopamine Receptor: Primary Screen for Potentiators (AID 488982). Also: 0% is about no effect. An outline of the steps:
as §1

Assay [6] shares this target. In words: HTS Assay for Allosteric Agonists of the Human D1 Dopamine Receptor: Primary Screen for Antagonists (AID 488983).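 Also: calcium flux response to an EC80 dopamine challenge measured with no-wash dye; nearly all actives have a fitted effect of over 65% in size.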 Also: potency is read from the fitted curve at half-maximal effect. An outline of the steps:
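Cells are induced with tetracycline and incubated overnight at 30 C, then loaded with calcium dye for 30 to 90 minutes at room temperature. Compound addition is followed by a 180 s read, then an EC80 dopamine addition and another 180 s read.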

Assay [7] is described as follows: Validation screen for small molecules that induce genotoxicity in human embryonic kidney (HEK293T) cells expressing luciferase-tagged ELG1 (AID 493106). Also: potency is read from the fitted curve at half-maximal effect. An outline of the steps:
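Luminescence from an ELG1-luciferase fusion serves as the read-out, rising when genetic stress elevates ELG1 protein. HEK293T reporter cells (2,000 per well) received 23 nL compound, incubated 16 hr at 37 °C, then ONE-Glo for 30 min at room temperature.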

In assay [8] the target is ATPase family AAA domain-containing protein 5 (Homo sapiens) (UniProt Q96QE3). Put plainly: Validation screen for small molecules that inhibit ELG1-dependent DNA repair in human embryonic kidney (HEK293T) cells expressing luciferase-tagged ELG1 (AID 493107).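 Also: cells co-treated with the DNA-damaging agent 5-fluorouridine alongside compound; series mostly up to about 46 µM; % is scaled to controls: 0 for no effect and ±100 for the full control effect; inhibitors lower the ELG1-luciferase luminescence signal; nearly all actives have a fitted effect of over 70% in size.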 An outline of the steps:
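Luminescence from ONE-Glo, developed 30 min at room temperature, served as read-out of ELG1-luciferase levels. Beforehand, reporter HEK293T cells received 5-fluorouridine plus test compound for 16 hr at 37 °C.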

For assay [9], the target named is Thyrotropin-releasing hormone receptor (Homo sapiens) (UniProt P34981). Put plainly: qHTS for Small Molecule Agonists and Allosteric Enhancers of Human TRH Receptor: Validation Screen for Agonists (AID 493127;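 active = calcium activation more than 3 SD above the typical response in the agonist read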;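 also: intracellular calcium rise by fluo-8 fluorescence before TRH EC20 addition; 0% is about no effect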). The settings on record: TRH receptor agonist cell assay; at 2 µM; stronger effect = higher value. Put shortly: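 Cells 2000/well, 10% FCS, 18 h 33.5C/5% CO2 → fluo-8 Ca dye, RT 30 min–1.5 h → FDSS baseline 10 × 1 s → compound added → 230 cycles (1 s/cycle) agonist mode. TRH controls.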

The nature of assay [10]: qHTS for Inhibitors of Cell Surface uPA Generation: Validation Assay (AID 493164). Also: 0% is about no effect. Put shortly: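 RAW 264.7 cells (4000/well) were plated overnight, then exposed for 18 h at 37 C, 5% CO2 to compounds in a 7-point 1:5 titration (2.45 nM–38.3 uM final). Intracellular ATP was read by ATP-Lite luminescence.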
The target of assay [11] is Galactokinase (Homo sapiens) (UniProt P51570). In words: qHTS Validation Assay for Inhibitors of Human Galactokinase (GALK) (AID 493189). Also: 0% is about no effect. An outline of the steps: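 Compounds were pin-transferred into ATP buffer, then GALK-galactose mix was added (final 5 nM enzyme, 100 uM galactose, 35 uM ATP). After 1 h at room temperature, remaining ATP was measured luminescently.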

Assay [12] in a line: Validation screen for small molecules that induce DNA re-replication in SW480 colon adenocarcinoma cells (AID 504364). Also: potency is read from the fitted curve at half-maximal effect. Put shortly:
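250 cells/well; compound pinned in; 48 hr, 37 C, 5% CO2; Hoechst added, 40 min; nuclear fluorescence imaged, 405 ex / 500-530 em; re-replication scored as increase in high-intensity nuclei.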

The target in assay [13] is Peptidyl-prolyl cis-trans isomerase NIMA-interacting 1 (Homo sapiens) (UniProt Q13526). Put plainly: qHTS Validation Assay to Find Inhibitors of Pin1 (AID 504536; active = well fitted inhibition curve with a large enough effect in the polarisation, with a control signal flat, not every such curve was filed as active; the % refers to the polarisation;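 also: 0% = full Pin1 enzyme wells and -100% = no-enzyme wells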). An outline of the steps:
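Fluorescence polarization competition: compounds (titration) displace HiFluor-488-labeled Pin1-1b peptide from Pin1 (0.3 uM final) in pH 7.5 HEPES buffer with DTT, 10 min at room temperature; %Activity normalized to no-enzyme wells, curves fitted.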

In assay [14] the target is Phosphoglycerate kinase, glycosomal (Trypanosoma brucei brucei) (UniProt P07378). In words: qHTS Validation Assay to Find Inhibitors of Phosphoglycerate Kinase (AID 504547). Also: potency is read from the fitted curve at half-maximal effect. Put shortly: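 PGK activity was coupled to GAPDH (100nM final), which generates the unstable substrate 1,3-bisphosphoglycerate in-well. Reactions ran 60 minutes at room temperature in 100mM TEA pH 7.6, 5mM MgCl2, 0.01% Tween-20, then Kinase-Glo Plus luminescence was read.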

Assay [15] addresses phosphoglycerate mutase (Leishmania major) (UniProt Q4Q090). Put plainly: qHTS Validation Assay to Find Inhibitors of Phosphoglycerate Mutase (AID 504548). Also: potency is read from the fitted curve at half-maximal effect. The following applies: Potency: inhibition qHTS. An outline of the steps:
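L. major PGAM (1.25nM final) was added to substrate buffer and pinned compound, incubated 45 minutes at room temperature, then Kinase-GloPlus added; luminescence read after 10 minutes. Buffer: 100 mM TEA pH 7.6, 5 mM MgCl2, 0.01% Tween-20.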

For assay [16], the target named is Ubiquitin carboxyl-terminal hydrolase 1 (Homo sapiens) (UniProt O94782). In words: Inhibitors of USP1/UAF1: Pilot qHTS (AID 504865).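 Also: rhodamine fluorescence freed from ubiquitin-rhodamine substrate followed over time; top concentration of the series differs between compounds; % is scaled to controls: 0 for no effect and ±100 for the full control effect; nearly all actives have a fitted effect of over 35% in size.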 An outline of the steps:
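Kinetic fluorescence assay: 1nM USP1/UAF1, 15 min compound preincubation, then 150nM Ub-Rho; 480/540 nm.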

The nature of assay [17]: qHTS for Inhibitors of ATXN expression: Validation of Cytotoxic Assay (AID 588349). Also: % is scaled to controls: 0 for no effect and ±100 for the full control effect. Put shortly:
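Read-out: ATP-based luminescence (CellTiter Glo) reflecting viability of HEK293 cells after 72 hr incubation at 37 degrees C with a concentration series of each compound.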

The nature of assay [18]: qHTS for Inhibitors of ATXN expression: Validation (AID 588378). Also: series mostly up to about 57 µM; % is scaled to controls: 0 for no effect and ±100 for the full control effect; nearly all actives have a fitted effect of over 75% in size. Put shortly:
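Validation of ATXN2 expression inhibitors uses a cell-based luciferase fusion reporter in HEK293 cells, with 24 h compound exposure and paired viability (fluorescence) and reporter (luminescence) end-point reads.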

A short description of assay [19]: Nrf2 qHTS screen for inhibitors: Validation (AID 493153; active = well fitted inhibition curve with a large enough effect in the main read-out, with a control signal flat, not every such curve was filed as active). The following applies: Potency: luciferase luminescence; viability change: measured here: cytotoxicity max response. An outline of the steps: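 Luminescence from an ARE-firefly luciferase reporter in A549 cells gives Nrf2 inhibition; an earlier CellTiter-Fluor fluorescent read flags cytotoxicity. Cells in 5% FBS OPTI-MEM received compound dilution series for 18-24 h at 37°C.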

Chain of Methanococcus maripaludis chaperonin (MmCpn) (Q6LX38 1-543): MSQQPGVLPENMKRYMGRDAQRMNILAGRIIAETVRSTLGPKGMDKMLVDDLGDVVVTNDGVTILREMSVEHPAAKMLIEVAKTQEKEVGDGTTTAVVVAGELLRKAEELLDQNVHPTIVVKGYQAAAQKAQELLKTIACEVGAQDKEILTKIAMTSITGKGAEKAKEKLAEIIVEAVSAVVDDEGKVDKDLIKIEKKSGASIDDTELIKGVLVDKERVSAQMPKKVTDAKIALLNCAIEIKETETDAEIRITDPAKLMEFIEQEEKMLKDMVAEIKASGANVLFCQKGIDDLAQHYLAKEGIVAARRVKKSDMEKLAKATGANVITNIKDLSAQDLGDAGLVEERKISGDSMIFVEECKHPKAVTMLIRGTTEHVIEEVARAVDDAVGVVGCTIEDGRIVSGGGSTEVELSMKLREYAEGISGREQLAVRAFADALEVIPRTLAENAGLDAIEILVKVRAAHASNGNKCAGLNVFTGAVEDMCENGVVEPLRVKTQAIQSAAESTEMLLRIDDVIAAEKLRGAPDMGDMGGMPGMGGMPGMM
Chain of D(1A) dopamine receptor (Homo sapiens) (P21728 whole entry, looked up): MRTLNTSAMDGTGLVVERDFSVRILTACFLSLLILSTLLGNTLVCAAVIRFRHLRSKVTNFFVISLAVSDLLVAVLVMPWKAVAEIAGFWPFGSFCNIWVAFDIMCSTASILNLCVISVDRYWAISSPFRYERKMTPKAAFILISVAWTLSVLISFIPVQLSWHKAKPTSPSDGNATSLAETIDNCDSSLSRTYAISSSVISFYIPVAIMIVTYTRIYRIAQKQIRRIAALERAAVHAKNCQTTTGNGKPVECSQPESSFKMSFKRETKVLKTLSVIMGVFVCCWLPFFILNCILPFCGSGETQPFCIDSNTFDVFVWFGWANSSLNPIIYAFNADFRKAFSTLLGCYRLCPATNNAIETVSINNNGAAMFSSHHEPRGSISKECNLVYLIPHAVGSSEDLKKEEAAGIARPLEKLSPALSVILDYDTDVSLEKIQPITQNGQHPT
Chain of Ubiquitin carboxyl-terminal hydrolase 1 (Homo sapiens) (O94782 whole entry, looked up): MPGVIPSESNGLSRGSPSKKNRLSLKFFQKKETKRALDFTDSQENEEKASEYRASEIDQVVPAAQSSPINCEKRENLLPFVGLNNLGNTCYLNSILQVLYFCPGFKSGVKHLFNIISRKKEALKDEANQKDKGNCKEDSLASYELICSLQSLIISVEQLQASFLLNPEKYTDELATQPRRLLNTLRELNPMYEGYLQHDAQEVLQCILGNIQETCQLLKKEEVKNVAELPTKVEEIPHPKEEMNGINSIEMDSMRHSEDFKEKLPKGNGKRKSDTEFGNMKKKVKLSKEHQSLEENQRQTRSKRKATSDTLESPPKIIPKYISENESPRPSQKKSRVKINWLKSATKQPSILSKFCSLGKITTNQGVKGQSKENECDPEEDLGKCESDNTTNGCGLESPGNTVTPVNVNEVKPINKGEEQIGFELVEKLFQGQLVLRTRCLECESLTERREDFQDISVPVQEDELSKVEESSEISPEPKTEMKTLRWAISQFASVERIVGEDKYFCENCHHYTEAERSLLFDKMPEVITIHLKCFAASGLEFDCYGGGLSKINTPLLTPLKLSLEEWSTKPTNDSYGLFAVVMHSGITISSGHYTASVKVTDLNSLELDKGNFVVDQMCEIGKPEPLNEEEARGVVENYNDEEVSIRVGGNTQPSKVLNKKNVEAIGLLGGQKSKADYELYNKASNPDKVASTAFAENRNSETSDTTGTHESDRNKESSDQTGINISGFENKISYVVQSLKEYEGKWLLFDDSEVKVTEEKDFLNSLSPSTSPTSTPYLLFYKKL
Chain of Thyrotropin receptor (Homo sapiens) (P16473 whole entry, looked up): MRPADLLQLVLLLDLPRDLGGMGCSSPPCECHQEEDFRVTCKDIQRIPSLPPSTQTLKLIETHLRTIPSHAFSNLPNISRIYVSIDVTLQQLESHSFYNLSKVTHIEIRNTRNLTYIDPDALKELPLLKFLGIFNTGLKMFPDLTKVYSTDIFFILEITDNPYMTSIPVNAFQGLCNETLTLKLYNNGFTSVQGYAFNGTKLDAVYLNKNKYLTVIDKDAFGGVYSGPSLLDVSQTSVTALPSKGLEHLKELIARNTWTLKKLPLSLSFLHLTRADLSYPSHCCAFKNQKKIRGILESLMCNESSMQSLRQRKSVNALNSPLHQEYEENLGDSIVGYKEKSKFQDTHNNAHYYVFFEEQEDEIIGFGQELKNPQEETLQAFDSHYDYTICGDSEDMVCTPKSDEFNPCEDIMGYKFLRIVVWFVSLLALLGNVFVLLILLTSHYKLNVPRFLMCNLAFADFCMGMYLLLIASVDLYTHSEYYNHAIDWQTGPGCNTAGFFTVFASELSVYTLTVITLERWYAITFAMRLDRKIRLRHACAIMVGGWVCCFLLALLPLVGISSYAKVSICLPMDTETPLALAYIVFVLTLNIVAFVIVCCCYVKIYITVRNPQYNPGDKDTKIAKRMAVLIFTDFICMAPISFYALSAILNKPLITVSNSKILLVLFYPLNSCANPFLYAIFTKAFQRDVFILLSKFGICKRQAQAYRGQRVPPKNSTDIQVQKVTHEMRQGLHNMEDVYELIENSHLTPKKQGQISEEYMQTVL
Chain of Thyrotropin-releasing hormone receptor (Homo sapiens) (P34981 whole entry, looked up): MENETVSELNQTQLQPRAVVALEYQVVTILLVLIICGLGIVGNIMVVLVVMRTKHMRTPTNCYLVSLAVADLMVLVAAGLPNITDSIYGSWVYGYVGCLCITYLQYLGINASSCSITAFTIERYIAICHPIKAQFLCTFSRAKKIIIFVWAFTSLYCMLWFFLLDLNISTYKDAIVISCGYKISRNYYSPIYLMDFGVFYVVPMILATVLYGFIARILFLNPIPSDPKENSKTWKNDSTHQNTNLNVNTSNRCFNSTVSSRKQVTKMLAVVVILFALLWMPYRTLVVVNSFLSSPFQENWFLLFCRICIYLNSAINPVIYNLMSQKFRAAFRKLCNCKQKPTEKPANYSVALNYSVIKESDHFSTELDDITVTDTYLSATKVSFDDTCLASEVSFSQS
Chain of Chromobox protein homolog 1 (Homo sapiens) (P83916 whole entry, looked up): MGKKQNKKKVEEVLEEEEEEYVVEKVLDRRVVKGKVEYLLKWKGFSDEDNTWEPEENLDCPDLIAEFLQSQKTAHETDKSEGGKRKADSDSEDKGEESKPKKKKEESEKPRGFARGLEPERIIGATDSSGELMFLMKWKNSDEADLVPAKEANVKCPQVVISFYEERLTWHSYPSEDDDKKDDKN
Chain of phosphoglycerate mutase (Leishmania major) (Q4Q090 1-553): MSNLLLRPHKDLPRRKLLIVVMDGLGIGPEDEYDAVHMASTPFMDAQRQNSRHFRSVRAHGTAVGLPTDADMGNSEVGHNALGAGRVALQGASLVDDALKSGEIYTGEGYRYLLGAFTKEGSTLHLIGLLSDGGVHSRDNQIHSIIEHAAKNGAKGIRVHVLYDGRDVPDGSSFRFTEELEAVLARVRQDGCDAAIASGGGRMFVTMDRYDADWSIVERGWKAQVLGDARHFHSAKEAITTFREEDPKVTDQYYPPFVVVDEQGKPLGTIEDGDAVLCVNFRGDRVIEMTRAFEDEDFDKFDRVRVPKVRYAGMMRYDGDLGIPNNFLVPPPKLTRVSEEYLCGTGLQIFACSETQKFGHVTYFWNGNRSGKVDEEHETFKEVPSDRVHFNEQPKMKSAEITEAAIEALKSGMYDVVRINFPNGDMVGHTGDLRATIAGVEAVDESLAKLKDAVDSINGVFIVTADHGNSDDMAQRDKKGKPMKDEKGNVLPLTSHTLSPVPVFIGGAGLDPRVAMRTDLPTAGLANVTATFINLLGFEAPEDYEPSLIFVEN
Chain of Peptidyl-prolyl cis-trans isomerase NIMA-interacting 1 (Homo sapiens) (Q13526 whole entry, looked up): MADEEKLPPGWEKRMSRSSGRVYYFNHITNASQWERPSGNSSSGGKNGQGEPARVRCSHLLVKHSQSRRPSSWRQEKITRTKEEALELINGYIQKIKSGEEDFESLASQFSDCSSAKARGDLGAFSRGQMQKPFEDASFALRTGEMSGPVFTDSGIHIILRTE
Chain of Galactokinase (Homo sapiens) (P51570 whole entry, looked up): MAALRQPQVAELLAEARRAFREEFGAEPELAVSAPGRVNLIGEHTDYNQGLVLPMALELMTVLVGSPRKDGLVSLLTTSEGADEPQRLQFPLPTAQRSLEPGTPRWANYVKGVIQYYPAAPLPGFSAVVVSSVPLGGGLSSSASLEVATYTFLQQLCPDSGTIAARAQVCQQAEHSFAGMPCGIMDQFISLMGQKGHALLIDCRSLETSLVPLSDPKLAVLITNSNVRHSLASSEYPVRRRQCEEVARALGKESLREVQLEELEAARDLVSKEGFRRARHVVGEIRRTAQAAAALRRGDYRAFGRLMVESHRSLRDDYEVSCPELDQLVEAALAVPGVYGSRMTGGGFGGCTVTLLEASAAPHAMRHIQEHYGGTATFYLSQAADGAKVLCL
Chain of Phosphoglycerate kinase, glycosomal (Trypanosoma brucei brucei) (P07378 whole entry, looked up): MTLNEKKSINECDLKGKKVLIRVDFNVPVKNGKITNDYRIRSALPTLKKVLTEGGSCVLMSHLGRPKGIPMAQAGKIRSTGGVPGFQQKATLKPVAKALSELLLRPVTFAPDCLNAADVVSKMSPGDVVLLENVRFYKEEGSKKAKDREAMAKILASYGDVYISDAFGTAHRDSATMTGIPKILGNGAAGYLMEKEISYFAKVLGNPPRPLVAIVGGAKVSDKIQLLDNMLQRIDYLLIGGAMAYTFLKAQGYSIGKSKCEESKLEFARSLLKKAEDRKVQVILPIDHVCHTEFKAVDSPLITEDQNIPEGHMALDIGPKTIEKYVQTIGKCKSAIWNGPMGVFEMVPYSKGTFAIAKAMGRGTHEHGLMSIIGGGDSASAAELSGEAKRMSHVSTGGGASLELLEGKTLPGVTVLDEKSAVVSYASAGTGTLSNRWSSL

Consider `COc1ccccc1N1CCN(CCN(C(=O)C2CCCCC2)c2ccccn2)CC1`, for which the Potency entry in assay [1], in [5], in assay [6], in [7], in [12] and in assay [14] was “inactive” in each case. Besides, the Potency result in [15], in assay [16] and in assay [18] was “inactive” in each case. Besides, the result in [2], in [3], in assay [4], in [8], in [10] and in assay [11] was inactive. The outcome in [13] and in assay [17] was inactive. Also, the activation in assay [9] is -4.06% (inactive).
As to `O=c1c(O)c(-c2cc(O)c(O)c(O)c2)oc2cc(O)cc(O)c12`, the figures for the Potency in [1] and in assay [14] were 14.1 µM (active) and 3.01 µM (active), respectively. In addition, the outcome in assay [2], in assay [3], in assay [4], in [8], in assay [10] and in [11] was inactive. For the same compound, the Potency result in [5], in assay [7], in assay [19], in assay [12] and in assay [15] was “inactive” in each case. The activation in assay [9] is 1.38% (inactive). The viability change in assay [19] is -7.68%.
For `Oc1ccc(-c2nc(-c3ccc(F)cc3)c(-c3ccncc3)[nH]2)cc1`, in [1], the Potency is 56.2 µM (active). Moreover, the compound was classed as inactive in [2], in assay [3], in assay [4], in assay [10], in assay [11] and in [13]. Further, the outcome in assay [17] was inactive. The Potency entry in [5], in [6], in [7], in assay [12], in assay [14] and in assay [15] was “inactive” throughout. Moreover, in assay [18], the Potency result was “inactive”. Moreover, the activation in assay [9] was -3.81% (inactive).
On to `O=C(CCc1ccc(O)cc1)c1c(O)cc(O)cc1O`, for which the Potency entry in [1], in assay [5], in assay [6], in assay [7], in assay [19] and in assay [12] was “inactive” in each case. Moreover, the Potency result in assay [14], in assay [15] and in assay [18] was “inactive” each time. The compound was classed as inactive in assay [2], in [3], in assay [4], in assay [10], in assay [11] and in assay [13]. Besides, the result in assay [17] was inactive. Moreover, the activation in assay [9] was 1.75% (inactive). The viability change in assay [19] is -1.1%.
With `O=Nc1c(-c2c(O)[nH]c3cc(Br)ccc23)[nH]c2ccccc12`, the Potency is 2.82 µM (active) in [1], 920 nM (active) in [7] and 21.3 µM (active) in [15]. The result in [3], in assay [4], in assay [10], in [11] and in assay [13] was inactive. The Potency result in assay [5], in assay [12], in assay [16] and in assay [18] was “inactive” each time. Further, in assay [9], the activation is -8.62% (inactive).
For `NC(=NCc1ccccc1)NC(=O)c1nc(Cl)c(N)nc1N`, the Potency entry in assay [1], in assay [5], in [7], in assay [19], in assay [12] and in assay [14] was “inactive” throughout. For the same compound, the Potency entry in [15], in assay [16] and in assay [18] was “inactive” in each case. In addition, the outcome in assay [2], in [3], in [4], in [8], in [10] and in assay [11] was inactive. Further, the result in assay [13] was inactive. Besides, the Potency in assay [6] is 5.01 µM (active). In addition, the activation in [9] is 0.438% (inactive). The viability change in [19] was found to be 2.7%.
Take `Nc1ccn([C@@H]2O[C@H](CO)[C@@H](O)C2O)c(=O)n1` (stereo partly drawn): the Potency result in [1], in assay [5], in assay [6], in assay [7], in [14] and in assay [15] was “inactive” throughout. The Potency entry in assay [16] was “inactive”. The compound was classed as inactive in assay [2], in assay [4], in assay [8], in [10], in [13] and in assay [17].
Regarding `CCOC(=O)C(C)Oc1cccc2c(=O)n(CC(=O)Nc3ccc4c(c3)OCCO4)ccc12` (stereo not drawn), the Potency result in assay [1], in [5], in [6], in [19], in assay [14] and in assay [15] was “inactive” throughout. For the same compound, the Potency entry in [16] and in assay [18] was “inactive” throughout. In addition, the result in [2], in [4], in [8], in assay [10] and in assay [17] was inactive. The viability change in [19] was -3.9%.
`CC(=O)O[C@H]1C(=O)[C@@]2(C)C([C@H](OC(=O)c3ccccc3)[C@]3(O)C[C@H](OC(=O)[C@H](O)[C@@H](NC(=O)c4ccccc4)c4ccccc4)C(C)=C1C3(C)C)[C@]1(OC(C)=O)CO[C@@H]1C[C@@H]2O` (stereo partly drawn): the Potency entry in [1], in assay [5], in assay [6], in assay [7], in [14] and in [15] was “inactive” throughout. Further, the Potency entry in assay [16] is “inactive”. In addition, the outcome in [2], in assay [3], in assay [4], in assay [10] and in [11] was inactive. The activation in [9] was 0.562% (inactive). Further, in [12], the Potency was 9.2 nM (active).
Take `COc1cc2nc(N3CCN(C(=O)C4CCCO4)CC3)nc(N)c2cc1OC` (stereo not drawn): the Potency result in assay [1], in assay [5], in assay [7], in assay [19], in assay [12] and in assay [14] was “inactive” throughout. The Potency result in assay [15], in [16] and in assay [18] was “inactive” throughout. Besides, the result in [2], in assay [4], in assay [8], in [10], in [11] and in [13] was inactive. In addition, in assay [17], the result was inactive. Besides, the activation in assay [9] is 0.562% (inactive). Further, the viability change in [19] was -1.63%.

The record behind these values is PubChem BioAssay (NCATS).
